The list is not random: actives were taken first. Their share in the collection is about 12%.
BAZ2B inh: qHTS Assay for Inhibitors of BAZ2B. AlphaScreen BAZ2B-H3K14Ac peptide displacement. Potency, µM (titrated, usually from 114 µM), for the others: at the top dose activity change, negative = inhibition, usual class: inhibitors. 360,000 compounds, 4.4% hits. AID 504333, 2011; note: potency is the fitted concentration of half-maximal effect; % is set by controls: 0 for no effect and ±100 for the full control effect; nearly all actives have a fitted effect of over 60% in size
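Compounds, titrated to a top concentration of 110 uM, were incubated 30 min at room temperature with preformed BAZ2B/acetyl-K14 H3 peptide complex (50 nM each). Proximity signal was measured by AlphaScreen after 20 min with beads.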
JMJD2A Tudor inh: qHTS Assay for Inhibitors of JMJD2A-Tudor Domain; 390,000 compounds, 4.4% hits; Potency, µM (highest dose often 114 µM), inactives show at the highest dose activity change, negative = inhibition, most hits filed as inhibitors; Lysine-specific demethylase 4A (Homo sapiens), O75164; AlphaScreen JMJD2A-Tudor / H3K4me3 peptide binding; note: potency is the fitted concentration of half-maximal effect; % is set by controls: 0 for no effect and ±100 for the full control effect; nearly all actives have a fitted effect of over 50% in size
PLK1 PBD block: qHTS for Inhibitors of PLK1-PDB (polo-like kinase 1 - polo-box domain): Primary Screen | Serine/threonine-protein kinase PLK1 (Homo sapiens), P53350 | Plk1 PBD binding of FITC phosphopeptide, fluorescence polarization | Potency, µM, without a hit: max response, negative = inhibition, actives largely listed as inhibitors | 360,000 compounds, 2.8% hits | AID 720504, 2013; note: potency is the fitted concentration of half-maximal effect; series mostly up to about 57 µM; % is set by controls: 0 for no effect and ±100 for the full control effect; nearly all actives have a fitted effect of over 65% in size
PI5P4K alpha inh: qHTS for Inhibitors of phosphatidylinositol 5-phosphate 4-kinase (PI5P4K); Phosphatidylinositol 5-phosphate 4-kinase type-2 alpha (Homo sapiens), P48426; PI5P4Kalpha enzyme, ADP-Glo luminescence, 60 min; stronger effect = lower value; max response, %; 330,000 compounds, 1.2% hits; AID 652105, 2013; active = max response of -50% or lower; inconclusive = between -30% and -50%; inactive = -30% or higher; note: value at the top dose of about 77 µM; % is set by controls: 0 for no effect and ±100 for the full control effect
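ADP-Glo luminescence end-point after a 60 min room-temperature kinase reaction. PI5P4Kalpha and substrate in HEPES pH 7.4 buffer with EGTA, 0.1% CHAPS and 5% DMSO; ATP at 5 microM final.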
G9a block: qHTS Assay for Inhibitors of Histone Lysine Methyltransferase G9a. Potency, µM (series often up to 102 µM), for the others: at the top dose activity, negative = inhibition, actives largely listed as inhibitors. G9a H3K9 monomethylation, AlphaScreen, 2 h. 350,000 compounds, 8.8% hits. Histone-lysine N-methyltransferase EHMT2 (Homo sapiens), Q96KQ7; note: potency is the fitted concentration of half-maximal effect; % is set by controls: 0 for no effect and ±100 for the full control effect; nearly all actives have a fitted effect of over 75% in size
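G9a (20 nM) preincubated 15 min RT with compounds, then 500 nM biotinylated H3K9 peptide and 20 uM SAM added; 2 h RT reaction. Monomethyl-H3K9 product detected by AlphaScreen with anti-H3K9me1 antibody, streptavidin donor and anti-rabbit IgG acceptor beads.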
HP1b binding inh: HTS for Inhibitors of HP1-beta Chromodomain Interactions with Methylated Histone Tails. Chromobox protein homolog 1 (Homo sapiens), P83916. AlphaScreen HP1-beta / biotin-H3K9me3 peptide binding. Potency, µM (doses to about 114 µM), for inactives: at the top dose activity change, negative = inhibition, actives largely listed as inhibitors. 390,000 compounds, 0.56% hits. AID 540317, 2011; note: potency is the fitted concentration of half-maximal effect; nearly all actives have a fitted effect of over 70% in size
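HP1-beta protein (50 nM final) preincubated 30 min at room temperature with biotinylated H3(1-18)K9me3 peptide (50 nM) in PBS pH 7.4, 0.01% Tween-20, then compound added for 30 min. AlphaScreen streptavidin donor/nickel chelate acceptor beads (10 ug/mL final), 30 min dark, luminescence read.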
An asterisk follows results filed as active; ? = inconclusive; . = no result given; [ ] = dose if it differs, or a comment. Unless noted, calls come from the whole dose curve; as a rule, active = well fitted curve in the direction sought with a large enough effect; inconclusive = small, poorly fitted or top-dose-only effect, or another doubt; inactive = no such curve, though single readings can be large; an effect the other way counts as inactive or inconclusive.

SMILES | BAZ2B inh | JMJD2A Tudor inh | PLK1 PBD block | PI5P4K alpha inh | G9a block | HP1b binding inh
Cc1ccc(CNC(=O)c2ccc3c(c2)CCN3S(=O)(=O)c2ccccc2)cc1 | -2.1% | -17.9% | . | . | 5.62µM* | 12.6%
CCCCN(C)S(=O)(=O)c1ccc(C(=O)Nc2nnc(C3=COCCO3)o2)cc1 | . | ? | -16.5% | ? | ? | 22.1%
CCc1ccc(CNC(=O)C2CCCN(c3nnc(C)c4c(C)n(-c5ccccc5)nc34)C2)cc1 (stereo unspecified) | 79.4µM* | ? | 8.6% | -4.0 | ? | 43.2%
O=C1CCCC2=C1Sc1ccc(Cl)cc1N2 | ? | -12.6% | 13.7% | -9.6 | 3.8%[59 µM] | 20.1%
CCS(=O)(=O)c1ncc(Cl)c(C(=O)Nc2ccc(C)cc2)n1 | ? | -7.5% | ? | 6.4 | . | 25.0%
CCCCn1c(-c2ccccc2)cnc1SCC(=O)NCCc1ccc(OC)c(OC)c1 | 44.7µM* | 56.2µM* | -5.7% | . | ? | ?
CC(=O)Nc1ccc(N2CC(C)(C)C2=O)cc1 | -19.6% | -14.3% | -8.6% | -6.3 | . | 37.4%
O=C(O)C1Sc2[nH]c(=O)sc2C2c3ccc(O)cc3OC(=O)C12 (stereo unspecified) | -37.6% | -30.0% | 29.9µM* | ? | 39.8µM* | ?
COc1cccc(CNC(=O)c2ccc3c(c2)N(C)C(=O)C2CCCCN32)c1 (stereo unspecified) | -9.8% | -18.2% | . | . | 5.4%[59 µM] | 9.5%[57 µM]
Cc1cccc(N2CCN(C(=S)c3ccccc3)CC2)c1 | -37.7% | -32.9% | -14.9% | 0.0 | ? | -5.9%
Cc1cccc(C)c1OCC(=O)NNC(=S)NC(=O)C1CC1 | -1.7% | -13.4% | -6.5% | -0.5 | 20µM* | 50.0%
CSc1ccc(CCNC(=O)Cn2ncc3c(=O)oc4ccc(C)cc4c32)cc1 | -10.4% | -9.3% | . | . | -0.9%[59 µM] | 33.5%
NC(=O)c1ccc(NC(=O)COC(=O)/C=C/c2ccc3c(c2)OCO3)cc1 | -13.7% | -16.9%[11.4 µM] | 26.7µM* | -7.3 | -3.9% | 1.1%
O=c1c2[nH]c3ccccc3c2ncn1CCN1CCNCC1 | -19.9% | -5.0% | -4.8% | 4.7 | ? | 34.8%
CSc1ncnc2c1ncn2CCCN1CCN(Cc2c(C)cc(C)cc2C)CC1 | . | . | 5.6% | 4.9 | . | .
CCOC(=O)N1CCN(Cc2cc(Cl)c3cccnc3c2O)CC1 | 10µM* | 22.4µM* | -1.2% | 0.2 | . | 5.9%
CSc1ccc(CN2CCN(C(=O)c3ccc([N+](=O)[O-])cc3)CC2)cc1 | 50.1µM* | 22.4µM* | -2.5% | -5.6 | . | ?
CNCc1ccccc1Sc1cccc(O)c1 | 10.1% | -21.3% | -5.0% | 16.5 | 18.2%[59 µM] | 7.6%
O=S(=O)(c1ccccc1)c1nc(-c2ccc(F)cc2)oc1N1CCCCCC1 | ? | -21.6% | . | . | 12.6µM* | -11.8%
O=C(NC1CCCCC1)c1ccc(S(=O)(=O)c2ccccc2Cl)c([N+](=O)[O-])c1 | -31.7% | . | . | . | ? | .
CC(C(=O)Nc1ccc(N(C)C)cc1)N1C(=O)c2ccccc2S1(=O)=O (stereo unspecified) | ? | 44.7µM* | -11.2% | -5.0 | 14.1µM* | ?
O=C(Oc1ccc(N(C(=O)c2ccncc2)S(=O)(=O)c2ccc(Cl)cc2)cc1)c1ccncc1 | -13.2% | -33.2% | -26.5% | -4.7 | 50.1µM* | 35.5%
CC1=NN(c2ccccc2)C(=O)C1/C=C1\NC(=S)NC1=O (stereo unspecified) | ? | 56.2µM* | 18.9µM* | -73.6* | ? | ?
Cc1ccc(CNC(=O)CCS(=O)(=O)c2cc3c(cc2C)NC(=O)CO3)cc1 | 6.9% | -12.9% | 0.4% | 4.8 | 6.2% | 37.5%

Screening results deposited in PubChem by National Center for Advancing Translational Sciences (NCATS).
